# Screening data from PubChem.
# Compounds with a hit are over-represented: about 12% of the library has one in this group of screens.
# L3MBTL1 inh: inhibitors of human L3MBTL1; Q9Y468; AlphaScreen L3MBTL1–H3K9me1 peptide binding; Potency, µM (titrated, usually from 57.1 µM), inactives show at the highest dose activity, negative = inhibition, hits mostly inhibitors; actives 0.66% (n = 230,000); AID 485360; further: on the % scale 0 is the no-effect control and ±100 the full control effect; nearly all actives have a fitted effect of over 60% in size
# Target sequence (Q9Y468 whole entry, looked up): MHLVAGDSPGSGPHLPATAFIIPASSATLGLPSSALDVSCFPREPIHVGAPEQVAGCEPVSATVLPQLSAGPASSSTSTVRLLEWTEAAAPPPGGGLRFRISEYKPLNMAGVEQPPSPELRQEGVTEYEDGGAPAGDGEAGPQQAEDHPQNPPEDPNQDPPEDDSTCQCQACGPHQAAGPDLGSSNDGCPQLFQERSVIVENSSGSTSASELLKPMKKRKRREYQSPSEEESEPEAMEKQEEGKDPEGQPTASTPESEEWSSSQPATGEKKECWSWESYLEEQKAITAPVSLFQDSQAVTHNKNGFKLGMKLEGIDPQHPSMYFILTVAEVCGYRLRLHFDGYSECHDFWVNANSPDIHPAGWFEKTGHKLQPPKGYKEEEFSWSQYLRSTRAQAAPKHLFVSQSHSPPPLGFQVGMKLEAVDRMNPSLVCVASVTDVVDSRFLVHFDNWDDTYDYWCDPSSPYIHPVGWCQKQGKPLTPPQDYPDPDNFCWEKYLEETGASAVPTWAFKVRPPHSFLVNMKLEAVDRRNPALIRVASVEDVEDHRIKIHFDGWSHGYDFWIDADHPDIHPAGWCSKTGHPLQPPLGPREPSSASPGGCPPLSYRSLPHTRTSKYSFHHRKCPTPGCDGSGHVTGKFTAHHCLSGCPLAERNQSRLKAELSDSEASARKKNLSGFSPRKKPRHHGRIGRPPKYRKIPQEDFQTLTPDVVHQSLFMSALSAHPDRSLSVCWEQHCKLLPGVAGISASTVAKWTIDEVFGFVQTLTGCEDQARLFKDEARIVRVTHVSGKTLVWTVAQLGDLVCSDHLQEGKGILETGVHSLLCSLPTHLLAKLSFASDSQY
#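 First, the protein-peptide complex forms for 30 min at room temperature (L3MBTL1 50 nM, biotinylated H3K9me1 peptide 75 nM). Next, compounds are pin-transferred and incubated 30 min. Finally, AlphaScreen beads are added and read after 30 min.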
# Sfp PPTase inh: Sfp phosphopantetheinyl transferase inhibition; AID 1490; Potency, µM, for the others: largest response in the series, negative = inhibition, most hits filed as inhibitors; Biochemical Sfp PPTase activity, qHTS; actives 3.5% (n = 310,000); Q9F4F7;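 further: the enzyme is Sfp with the accession as filed and its product quenches rhodamine fluorescence; 0% = enzyme reaction without inhibitor and -100% = no enzyme wells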
#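 Compounds were incubated with enzyme (final 15 nM) for 15 min at room temperature before substrate addition started the reaction. Fluorescence at 525 nm excitation, 598 nm emission was recorded immediately and after 30 minutes.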
# G9a inh: inhibitors of human histone lysine methyltransferase G9a | actives 8.8% (n = 350,000) | G9a H3K9 monomethylation, AlphaScreen, 2 h | Potency, µM (doses to about 102 µM), for the others: top-dose activity, negative = inhibition, actives largely listed as inhibitors | Q96KQ7 | AID 504332; further: on the % scale 0 is the no-effect control and ±100 the full control effect; nearly all actives have a fitted effect of over 75% in size
#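 AlphaScreen detection with an anti-monomethyl H3K9 antibody quantified product after a 2 h room-temperature reaction containing 500 nM biotinylated H3K9 peptide, 20 µM SAM and 20 nM enzyme, which had been preincubated 15 min with compound.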
# HP1b binding inh: HP1-beta chromodomain-methylated histone interaction inhibition | actives 0.56% (n = 390,000) | P83916 | Potency, µM (top dose mostly 114 µM), for inactives: at the highest dose activity change, negative = inhibition, hits mostly inhibitors | AID 540317 | AlphaScreen HP1-beta / biotin-H3K9me3 peptide binding; further: nearly all actives have a fitted effect of over 70% in size
#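 HP1-beta protein (50 nM final) preincubated 30 min at room temperature with biotinylated H3(1-18)K9me3 peptide (50 nM) in PBS pH 7.4, 0.01% Tween-20, then compound added for 30 min. AlphaScreen streptavidin donor/nickel chelate acceptor beads (10 ug/mL final), 30 min dark, luminescence read.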
# JMJD2A Tudor inh: inhibitors of human JMJD2A Tudor domain; Potency, µM (series often up to 114 µM), inactives show at the top dose activity change, negative = inhibition, actives largely listed as inhibitors; AlphaScreen JMJD2A-Tudor / H3K4me3 peptide binding; actives 4.4% (n = 390,000); O75164; further: on the % scale 0 is the no-effect control and ±100 the full control effect; nearly all actives have a fitted effect of over 50% in size
# BAZ2B inh: blocks human BAZ2B; AID 504333; Potency, µM (series often up to 114 µM), inactives show top-dose activity change, negative = inhibition, hits mostly inhibitors; Q9UIF8; AlphaScreen BAZ2B-H3K14Ac peptide displacement; actives 4.4% (n = 360,000); further: on the % scale 0 is the no-effect control and ±100 the full control effect; nearly all actives have a fitted effect of over 60% in size
#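 Compounds, titrated to a top concentration of 110 uM, were incubated 30 min at room temperature with preformed BAZ2B/acetyl-K14 H3 peptide complex (50 nM each). Proximity signal was measured by AlphaScreen after 20 min with beads.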
# The depositor's hits bear a star; u = inconclusive; x = not tested or not shown; ! = a repeat was not active; [ ] = dose if it differs, or a comment. The call rests on the fitted dose curve; in most records, active means well fitted curve in the direction sought with a large enough effect; inconclusive means small, poorly fitted or top-dose-only effect, or another doubt; inactive means no such curve, though single readings can be large; an effect the other way counts as inactive or inconclusive. Potency means the concentration at half of the fitted maximal effect.
SMILES,L3MBTL1 inh,Sfp PPTase inh,G9a inh,HP1b binding inh,JMJD2A Tudor inh,BAZ2B inh
Cc1occc1-c1nnc(-c2cc([N+](=O)[O-])cc([N+](=O)[O-])c2)o1,u,u,32µM*,-5%,-34%,u
O=[N+]([O-])c1cccc(-c2cc(C(F)(F)F)n3nc(-c4ccccc4)cc3n2)c1,x,17%,x,37%,-1%,-20%
COc1ccc(Br)cc1CNC(=O)CN1C(=O)CSc2ccc(S(=O)(=O)N3CCOCC3)cc21,x,x,-2%[59 µM],36%,-22%,0%
Cc1cc(-c2n[nH]c(=S)n2/N=C/c2c[nH]c3ccccc23)n[nH]1,-10%,-29%,0.79µM*,11%,10µM*,-22%
Cc1ccc(S(=O)(=O)Cn2nnnc2C(c2ccccn2)N2CCN(c3ccccc3)CC2)cc1 (stereo not drawn),-8%,-8%,35µM*,-7%,-28%,u
CCOc1cc(/C=N/NC(=O)c2ccc(-c3csc(Nc4ccc(C)cc4)n3)cc2)ccc1OCC(=O)O,-17%,u,45µM*,18%,u,25µM*
COc1cc(OC)c(CN2CCN(c3ccc(F)cc3)CC2)cc1Br,-7%,u,35µM*,-63%,2.5µM*,50µM*
CONC(=O)C[C@@H](C#N)NC(=O)[C@@H]1CCCN1C(=O)[C@@H](NC(=O)c1ccc(N)c(Cl)c1)C(C)(C)C,x,x,x,x,-26%,x
Cc1snc(SCC(=O)c2ccc([N+](=O)[O-])cc2)c1C#N,-7%,20µM*,1.8µM*,u,-11%[11.4 µM],14µM*
N#Cc1ccccc1S(=O)(=O)N1CCN(CC(O)c2ccccc2)CC1 (stereo not drawn),8%,-21%,16µM*,45µM*,2.2µM*,50µM*
Cc1ccc(C(=O)/C=C/c2ccc3ncccc3c2)cc1,-10%,-17%,u,19%,-26%,-34%
O=C1/C(=C/c2cccc(O)c2)SC(=S)N1CC1CCCO1 (stereo not drawn),-8%,13%,-5%[12.7 µM],21%[57 µM],-27%,-5%
Cc1nc(-c2ccccc2)sc1CCNC(=O)C(=O)Nc1ccc(F)c(Cl)c1,x,x,14%[59 µM],15%[57 µM],-17%,-2%
COc1c(C2=CC(=O)N(C)C2=O)c2c(n1C)C(=O)c1ccccc1C2=O,x,25µM*,x,x,x,x
Cc1cccc(CNC(=O)c2ccccc2NC(=O)C2=CSCCO2)c1,x,5%,33%,11%,-30%,2%
COc1ccc(Cn2c(SCc3ccc(C(=O)NCc4ccc(C)cc4)cc3)nc3cccnc32)cc1,x,x,-42%[59 µM],38%,-8%,-3%
CCNC(=O)c1nc[nH]c1C(=O)NCC,1%,5%,-18%[59 µM],0%,40µM*,-6%
COc1ccc(C2NC(=O)c3ccccc3N2)cc1OC (stereo not drawn),x,21%,-15%[59 µM],44%,15%,4%
CCOc1ccc(C(=O)Nc2ccc(Cl)c(-c3nc4cc(C)cc(C)c4o3)c2)cc1,x,x,u,10%,-14%,8%
COC(=O)c1sc2nc(N3CCCCC3)c3c(c2c1N)CCCC3,x,-13%,45%,49%,-15%,8%
Cc1ccccc1/C=N/Nc1nc2ccccc2c(=O)n1O,x,32µM*,14µM*,-14%,-4%,-14%
CNC(=S)N(CCc1c(C)[nH]c2ccc(C)cc12)Cc1ccco1,0%,-5%,45µM*,-19%,u,50µM*
CN1CCC(Oc2ccccc2Sc2ccccc2)CC1,-16%,-27%,u,u,0.71µM*,-37%
COc1cc2nc(Nc3ccc(C)c(C)c3)nc(N)c2cc1OC,x,u,-8%,7%,u,u
CCOc1cc(C)ccc1OCc1nnc(SCC(=O)c2cccc([N+](=O)[O-])c2)n1CC,3%,20%,-5%,1%,-28%,-5%
SMILES,L3MBTL1 inh,Sfp PPTase inh,G9a inh,HP1b binding inh,JMJD2A Tudor inh,BAZ2B inh
O=C(c1ccc2c(c1)N(Cc1ccccc1)CCS2)N1CCCCC1,-7%,40µM*,-50%[59 µM],10%,u,u
Cc1ccccc1-c1nnc(SCC(=O)N2CCCc3ccccc32)o1,x,x,4%[59 µM],62%,29%,23%
COC(=O)c1cc(Br)c(=O)n(-c2cccc(F)c2)c1,44%,-9%,6%[0.501 µM],75%,-5%[11.4 µM],6%
CCN1CCN(Cc2c(O)ccc3c2O/C(=C\c2ccccc2)C3=O)CC1,x,8%,79µM*,42%,-11%,u
COc1cccc(C(=O)/C=C/c2ccc(N3CCCCC3)c([N+](=O)[O-])c2)c1,u,-1%,7.1µM*,u,40µM*,10µM*
COc1ccc(N2C(=O)CC(Sc3nc(C)cc(C)c3C#N)C2=O)cc1 (stereo not drawn),1%,-7%,u,11%,-4%,4%
N#CCCN1CCN(C(=S)c2ccc(-c3cccc(Cl)c3)o2)CC1,-11%,45µM*,8.9µM*,u,35µM*,35µM*
O=C(Nc1nccs1)C(Br)C(Br)c1ccccc1 (stereo not drawn),x,50µM*,3.5µM*,14%,-30%,-2%
Cc1ccc(C2CC2c2n[nH]c(=S)n2-c2ccc(C)cc2)cc1 (stereo not drawn),x,7%,0.63µM*,-15%,u,-32%
COc1cc(Cl)c(C)cc1NC(=O)c1cnc2c(-c3cccc(C)c3)c(C)nn2c1C,x,x,12%[59 µM],22%,-8%,-5%
CCn1c(=S)[nH]c2cc(C(=O)OC)ccc2c1=O,x,16%,u,36%,-20%,-23%
CCc1ccc2c(CN3CCc4ccccc43)cc(=O)oc2c1,-8%,-5%,35µM*,45%,-17%,-35%
COc1ccc(C2N(c3ccccc3)C(=O)C2(F)F)cc1OC (stereo not drawn),x,3%,-7%,19%,1%,5%
Cc1ccc(-n2nc(C)c3c(C(=O)Nc4ccc(Br)c(C)c4)cc(C)nc32)cc1,x,x,6%[59 µM],68%,10%,17%[57.1 µM]
Cc1c(OCC(=O)N[C@H](C(=O)O)c2ccccc2)ccc2c3c(c(=O)oc12)CCCC3,x,23%,25%[12.7 µM],-13%,u,u
CCN(CC)c1ccc(S(=O)(=O)N2CCOCC2)cc1NC(=O)CSc1nncn1C,1%,x,u,31%,-19%,13%
Cc1cc(OCC(=O)NNC(=S)NC(=O)c2ccc(Br)o2)ccc1Cl,x,9%,32µM*,12%,-18%,-33%
O=C(O)c1ccc2c(=O)[nH]c(CN3CCOCC3)nc2c1,x,-21%,u,14%,35µM*,u
CNC(=S)N(CCc1c(C)[nH]c2ccc(C)cc12)Cc1ccc(OC)c(OC)c1,-3%,-13%,50µM*,-2%,u,32µM*
COc1cc(C#N)ccc1OC(=O)Cc1cc(OC)c(OC)c(OC)c1,x,4%,u,7%,5%,1%
